Data reported in PubChem BioAssay (NCATS).
Results filed as inconclusive are left out. The source made the active and inactive calls. Calls come from the whole dose curve; as a rule, active = well fitted curve in the direction sought with a large enough effect; inconclusive = small, poorly fitted or top-dose-only effect, or another doubt; inactive = no such curve, though single readings can be large; an effect the other way counts as inactive or inconclusive.

How the values were obtained:
[1] = P-glycoprotein substrates identified in KB-8-5-11 adenocarcinoma cell line, qHTS therapeutic library screen (AID 1346987); details: KB-8-5-11 (P-gp overexpressing) viability, CellTiter-Glo, 72 h; series mostly up to 44.5 µM; note: nearly all actives have a fitted effect of over 65% in size
In short: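 KB-8-5-11: colchicine-selected sub-line of KB-3-1 over-expressing P-gp; assay medium lacked colchicine. 72 h drug exposure at 37 degree C, CellTiter-Glo.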

[2] = NS1 protein of Zika virus - qHTS assay to identify small molecule inhibitors in human HEK 293 cells (AID 1347053); details: HEK293 ZIKV MR766 infection, NS1 TR-FRET, 24 h; series mostly up to 46.1 µM;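 note: plate controls were infected untreated cells for no effect and uninfected cells for full effect; nearly all actives have a fitted effect of over 55% in size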
In short: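 HEK 293 cells, seeded 20 h at 37 C, were pretreated with compound 1 h, then infected with ZIKV MR766 (MOI = 0.5) for 24 h. NS1 was read by TR-FRET with two anti-NS1 antibodies, normalized to uninfected and infected wells.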

[3] = qHTS of pediatric cancer cell lines to identify multiple opportunities for drug repurposing: Primary screen for TC32 cells (AID 1347089); details: TC32 Ewing sarcoma viability, CellTiter-Glo luminescence, 48 h; series mostly up to 45.8 µM; note: % is set by controls: 0 for no effect and ±100 for the full control effect; nearly all actives have a fitted effect of over 60% in size
In short: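 Luminescent CellTiter-Glo read-out of metabolically active TC32 cells after 48 h compound exposure. Primary: MIPE 11-point, 0.78 nM–46 µM; NPC 8-point, 0.59 nM–46 µM. Confirmatory: 11-point dilutions.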

[4] = qHTS of pediatric cancer cell lines to identify multiple opportunities for drug repurposing: Primary screen for DAOY cells (AID 1347090); details: DAOY medulloblastoma viability, CellTiter-Glo luminescence, 48 h; series mostly up to 46 µM;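 note: plate controls were DMSO for no effect and bortezomib for full effect; nearly all actives have a fitted effect of over 55% in size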
In short: (§1)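 Cell viability, CellTiter-Glo luminescence; 500-1,000 cells/well, 8- or 11-point titration, 48 h compound exposure at 37 degrees C, 5% CO2. Controls: DMSO neutral, bortezomib 2.3 µM final as positive.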

[5] = qHTS of pediatric cancer cell lines to identify multiple opportunities for drug repurposing: Primary screen for SJ-GBM2 cells (AID 1347091); details: SJ-GBM2 viability, CellTiter-Glo luminescence, 48 h; series mostly up to 46 µM;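 note: plate controls were DMSO neutral control for no effect and bortezomib for full effect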
In short: as §1

[6] = qHTS of pediatric cancer cell lines to identify multiple opportunities for drug repurposing: Primary screen for A673 cells (AID 1347092); details: A673 Ewing sarcoma viability, CellTiter-Glo ATP luminescence, 48 h; series mostly up to 46 µM; note: % is set by controls: 0 for no effect and ±100 for the full control effect; nearly all actives have a fitted effect of over 45% in size
In short: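 A673 cells (500-1,000 cells/well in growth media) were pre-incubated 5 h at 37 degrees C, then exposed to compounds for 48 h. Viability was read as CellTiter-Glo luminescence; concentration-response curves came directly from the primary screen.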

[7] = qHTS of pediatric cancer cell lines to identify multiple opportunities for drug repurposing: Primary screen for SK-N-MC cells (AID 1347093); details: SK-N-MC viability, CellTiter-Glo luminescence, 48 h; series mostly up to 46 µM;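 note: plate controls were DMSO neutral control for no effect and bortezomib for full effect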
In short: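 Metabolically active cells were quantified by ATP-dependent luminescence (CellTiter-Glo, 15 min at room temperature) following 48 h treatment. Cells had been plated at 500-1,000 per well and settled for 5 h beforehand.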

[8] = qHTS of pediatric cancer cell lines to identify multiple opportunities for drug repurposing: Primary screen for BT-37 cells (AID 1347094); details: BT-37 viability, CellTiter-Glo luminescence, 48 h; series mostly up to 57.3 µM;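 note: plate controls were DMSO for no effect and bortezomib for full effect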
In short: (§2)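 Primary screen of approved and investigational compounds on cells in growth media at 37 degrees C, 5% CO2. MIPE set at 11-point and NPC set at 8-point dilutions; viability scored by ATP-based luminescence at 48 hours.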

[9] = qHTS of pediatric cancer cell lines to identify multiple opportunities for drug repurposing: Primary screen for NB-EBc1 cells (AID 1347095); details: NB-EBc1 neuroblastoma viability, CellTiter-Glo luminescence, 48 h; series mostly up to 46 µM;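 note: plate controls were DMSO neutral control for no effect and bortezomib for full effect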
In short: as §2

[10] = qHTS of pediatric cancer cell lines to identify multiple opportunities for drug repurposing: Primary screen for U-2 OS cells (AID 1347096); details: U-2 OS viability, CellTiter-Glo luminescence, 48 h; series mostly up to 46 µM;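 note: plate controls were DMSO wells for no effect and bortezomib positive control wells for full effect; nearly all actives have a fitted effect of over 50% in size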
In short: (§3)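 Cells (500-1,000/well) rested 5 h, then received compounds for 48 h; metabolically active cells were measured by CellTiter-Glo luminescence. Final concentrations spanned up to 46 µM (MIPE, 11-point) or 0.59 nM-46 µM (NPC, 8-point) in primary screens, 11-point in follow-ups.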

[11] = qHTS of pediatric cancer cell lines to identify multiple opportunities for drug repurposing: Primary screen for Saos-2 cells (AID 1347097); details: Saos-2 viability, CellTiter-Glo ATP luminescence, 48 h; series mostly up to 46 µM; note: % is set by controls: 0 for no effect and ±100 for the full control effect; nearly all actives have a fitted effect of over 40% in size
In short: as §2

[12] = qHTS of pediatric cancer cell lines to identify multiple opportunities for drug repurposing: Primary screen for SK-N-SH cells (AID 1347098); details: SK-N-SH viability, CellTiter-Glo luminescence, 48 h; series mostly up to 57 µM; note: % is set by controls: 0 for no effect and ±100 for the full control effect; nearly all actives have a fitted effect of over 65% in size
In short: as §3

[13] = qHTS of pediatric cancer cell lines to identify multiple opportunities for drug repurposing: Primary screen for NB1643 cells (AID 1347099); details: NB1643 neuroblastoma viability, CellTiter-Glo luminescence, 48 h; series mostly up to 46 µM;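 note: plate controls were DMSO neutral control for no effect and bortezomib positive control for full effect; nearly all actives have a fitted effect of over 50% in size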
In short: as §2

[14] = qHTS of pediatric cancer cell lines to identify multiple opportunities for drug repurposing: Primary screen for LAN-5 cells (AID 1347100); details: LAN-5 neuroblastoma viability, CellTiter-Glo luminescence, 48 h; series mostly up to 46 µM;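 note: plate controls were DMSO neutral control for no effect and bortezomib positive control for full effect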
In short: as §3

[15] = qHTS of pediatric cancer cell lines to identify multiple opportunities for drug repurposing: Primary screen for BT-12 cells (AID 1347101); details: BT-12 viability, CellTiter-Glo luminescence, 48 h; series mostly up to 57.3 µM;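 note: plate controls were DMSO for no effect and bortezomib positive control for full effect; nearly all actives have a fitted effect of over 25% in size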
In short: as §3

[16] = qHTS of pediatric cancer cell lines to identify multiple opportunities for drug repurposing: Primary screen for Rh18 cells (AID 1347102); details: Rh18 rhabdomyosarcoma viability, CellTiter-Glo luminescence, 48 h; series mostly up to 46 µM; note: % is set by controls: 0 for no effect and ±100 for the full control effect; nearly all actives have a fitted effect of over 65% in size
In short: as §3

[17] = qHTS of pediatric cancer cell lines to identify multiple opportunities for drug repurposing: Primary screen for OHS-50 cells (AID 1347103); details: OHS-50 osteosarcoma viability, CellTiter-Glo luminescence, 48 h; series mostly up to 57.3 µM;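 note: plate controls were DMSO neutral control for no effect and bortezomib positive control for full effect; nearly all actives have a fitted effect of over 40% in size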
In short: as §3

[18] = qHTS of pediatric cancer cell lines to identify multiple opportunities for drug repurposing: Primary screen for RD cells (AID 1347104); details: RD rhabdomyosarcoma viability, CellTiter-Glo luminescence, 48 h; series mostly up to 46 µM;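 note: plate controls were DMSO for no effect and bortezomib for full effect; nearly all actives have a fitted effect of over 55% in size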
In short: as §2

[19] = qHTS of pediatric cancer cell lines to identify multiple opportunities for drug repurposing: Primary screen for MG 63 (6-TG R) cells (AID 1347105); details: MG 63 (6-TG R) viability, CellTiter-Glo, 48 h; series mostly up to 46 µM; note: % is set by controls: 0 for no effect and ±100 for the full control effect; nearly all actives have a fitted effect of over 50% in size
In short: as §2

[20] = P-glycoprotein substrates identified in KB-3-1 adenocarcinoma cell line, qHTS therapeutic library screen (AID 1346986); details: KB-3-1 parental cells viability, CellTiter-Glo, 72 h; series mostly up to 44.5 µM; note: % is set by controls: 0 for no effect and ±100 for the full control effect; nearly all actives have a fitted effect of over 60% in size
In short: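 Counter-screen: cherry-picked hits retested in the KB pair and in HEK-293 pcDNA/MDR-19 cells ± tariquidar. Primary screen used 72 h CellTiter-Glo viability in KB-3-1 and KB-8-5-11.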

O=C(Cn1ccnc1[N+](=O)[O-])NCc1ccccc1
inactive: outcome [1] | outcome [2] | outcome [3] | outcome [4] | outcome [5] | outcome [6] | Potency [7] | outcome [8] | outcome [9] | outcome [10] | outcome [11] | outcome [12] | Potency [13] | outcome [14] | outcome [15] | outcome [16] | outcome [17] | outcome [18] | outcome [19]

O=C1c2ccccc2C(=O)C1c1ccc(Br)cc1
inactive: outcome [1] | outcome [2] | outcome [3] | outcome [4] | outcome [5] | outcome [6] | Potency [7] | outcome [8] | outcome [9] | outcome [10] | outcome [11] | outcome [12] | Potency [13] | outcome [14] | outcome [15] | outcome [16] | outcome [17] | outcome [18] | outcome [19]

NC(N)=NCCN1CCCCCCC1
inactive: outcome [1] | activity change, negative = inhibition [2] -1.99% [at 0.593 µM] | activity change, negative = cytotoxic [3] 19.1% [at 0.594 µM] | activity change, negative = cytotoxic [4] 7.11% [at 0.597 µM] | activity change, negative = cytotoxic [5] 15.5% [at 0.597 µM] | activity change, negative = cytotoxic [6] 2.24% [at 0.597 µM] | activity change, negative = cytotoxic [7] -13.5% [at 0.597 µM] | activity change, negative = cytotoxic [8] 4.17% [at 0.745 µM] | activity change, negative = cytotoxic [9] 19.5% [at 0.597 µM] | activity change, negative = cytotoxic [10] 9.69% [at 0.597 µM] | activity change, negative = cytotoxic [11] 2.27% [at 0.597 µM] | activity change, negative = cytotoxic [12] -2% [at 0.741 µM] | activity change, negative = cytotoxic [13] 6.64% [at 0.597 µM] | activity change, negative = cytotoxic [14] 4.87% [at 0.597 µM] | activity change, negative = cytotoxic [15] 7.77% [at 0.745 µM] | activity change, negative = cytotoxic [16] 6.63% [at 0.597 µM] | activity change, negative = cytotoxic [17] 7.69% [at 0.73 µM] | activity change, negative = cytotoxic [18] 3.85% [at 0.597 µM] | activity change, negative = cytotoxic [19] 7.08% [at 0.597 µM]

CCS(=O)(=O)CCn1c([N+](=O)[O-])cnc1C
inactive: outcome [1] | outcome [2] | outcome [3] | outcome [4] | outcome [5] | outcome [6] | Potency [7] | outcome [8] | outcome [9] | outcome [10] | outcome [11] | outcome [12] | Potency [13] | outcome [14] | outcome [15] | outcome [16] | outcome [17] | outcome [18] | outcome [19]

CC(=O)OC[C@H]1O[C@@](COC(C)=O)(O[C@H]2O[C@H](COC(C)=O)[C@@H](OC(C)=O)[C@H](OC(C)=O)[C@H]2OC(C)=O)[C@@H](OC(C)=O)[C@@H]1OC(C)=O
inactive: outcome [1] | outcome [2] | outcome [3] | outcome [4] | outcome [5] | outcome [6] | Potency [7] | outcome [8] | outcome [9] | outcome [10] | outcome [11] | outcome [12] | Potency [13] | outcome [14] | outcome [15] | outcome [16] | outcome [17] | outcome [18] | outcome [19]

CC(=O)N[C@H]1[C@H]([C@H](O)[C@H](O)CO)OC(C(=O)O)=C[C@@H]1N=C(N)N
inactive: outcome [1] | outcome [2] | outcome [3] | outcome [4] | outcome [5] | outcome [6] | Potency [7] | outcome [8] | outcome [9] | outcome [10] | outcome [11] | outcome [12] | Potency [13] | outcome [14] | outcome [15] | outcome [16] | outcome [17] | outcome [18] | outcome [19]

C/C=C/C(=O)N(CC)c1ccccc1C
inactive: outcome [1] | outcome [2] | outcome [3] | outcome [4] | outcome [5] | outcome [6] | Potency [7] | outcome [8] | outcome [9] | outcome [10] | outcome [11] | outcome [12] | Potency [13] | outcome [14] | outcome [15] | outcome [16] | outcome [17] | outcome [18] | outcome [19]

CCN(CC)C(=O)c1cccc(C)c1
inactive: outcome [1] | outcome [2] | outcome [3] | outcome [4] | outcome [5] | outcome [6] | Potency [7] | outcome [8] | outcome [9] | outcome [10] | outcome [11] | outcome [12] | Potency [13] | outcome [14] | outcome [15] | outcome [16] | outcome [17] | outcome [18] | outcome [19]

NS(=O)(=O)c1ccc(NC(=O)CCC(=O)O)cc1
inactive: outcome [1] | outcome [2] | outcome [3] | outcome [4] | outcome [5] | outcome [6] | Potency [7] | outcome [8] | outcome [9] | outcome [10] | outcome [11] | outcome [12] | Potency [13] | outcome [14] | outcome [15] | outcome [16] | outcome [17] | outcome [18] | outcome [19]

Cc1cc(C)c(NC(=O)CN(CC(=O)O)CC(=O)O)c(C)c1Br
inactive: outcome [1] | outcome [2] | outcome [3] | outcome [4] | outcome [5] | outcome [6] | Potency [7] | outcome [8] | outcome [9] | outcome [10] | outcome [11] | outcome [12] | Potency [13] | outcome [14] | outcome [15] | outcome [16] | outcome [17] | outcome [18] | outcome [19]

CC(C)C[C@@H](N)C(=O)O
inactive: outcome [20] | outcome [1] | outcome [2] | outcome [3] | outcome [4] | outcome [5] | outcome [6] | outcome [8] | outcome [9] | outcome [10] | outcome [11] | outcome [12] | outcome [14] | outcome [15] | outcome [16] | outcome [17] | outcome [18] | outcome [19]

COC(=O)c1cccnc1
inactive: outcome [1] | outcome [2] | outcome [3] | outcome [4] | outcome [5] | outcome [6] | Potency [7] | outcome [8] | outcome [9] | outcome [10] | outcome [11] | outcome [12] | Potency [13] | outcome [14] | outcome [15] | outcome [16] | outcome [17] | outcome [18] | outcome [19]
